Compound activity from PubChem.
Six1-Eya2 blk = qHTS Assay for Inhibitors of the Six1/Eya2 Interaction; AlphaScreen GST-Six1/His-Eya2 binding, biochemical; stronger effect = lower value; activity change, % (concentration not given with the values); actives 0.56% (n = 360,000); Homeobox protein SIX1 (Homo sapiens) + Protein phosphatase EYA2 (Homo sapiens), …; in the data active means activity change below about -65%; inconclusive means mostly about -30% to -63%
Target sequence (O00167 whole entry, looked up): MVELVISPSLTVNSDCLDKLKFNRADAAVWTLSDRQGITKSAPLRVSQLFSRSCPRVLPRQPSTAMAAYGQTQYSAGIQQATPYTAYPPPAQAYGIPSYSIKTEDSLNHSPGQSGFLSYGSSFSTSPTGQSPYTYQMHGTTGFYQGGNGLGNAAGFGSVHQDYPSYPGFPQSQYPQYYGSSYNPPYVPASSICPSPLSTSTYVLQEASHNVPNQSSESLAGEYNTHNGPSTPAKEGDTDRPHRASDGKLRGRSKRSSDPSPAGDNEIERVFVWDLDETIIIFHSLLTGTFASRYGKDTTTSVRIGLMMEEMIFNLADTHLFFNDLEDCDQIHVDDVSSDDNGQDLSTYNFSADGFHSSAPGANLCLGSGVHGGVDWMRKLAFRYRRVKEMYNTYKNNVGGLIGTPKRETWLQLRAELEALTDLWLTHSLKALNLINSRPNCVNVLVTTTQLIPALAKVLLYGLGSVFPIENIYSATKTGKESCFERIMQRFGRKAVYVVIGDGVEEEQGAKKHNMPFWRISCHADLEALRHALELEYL
Target sequence (Q15475 whole entry, looked up): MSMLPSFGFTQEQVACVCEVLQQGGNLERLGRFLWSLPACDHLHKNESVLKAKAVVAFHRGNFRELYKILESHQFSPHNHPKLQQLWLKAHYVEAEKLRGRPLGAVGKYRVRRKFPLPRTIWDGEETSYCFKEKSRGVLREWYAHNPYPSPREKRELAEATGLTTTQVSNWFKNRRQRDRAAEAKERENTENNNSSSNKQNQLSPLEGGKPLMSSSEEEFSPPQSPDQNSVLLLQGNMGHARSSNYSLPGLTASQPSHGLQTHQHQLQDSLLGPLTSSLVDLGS
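AlphaScreen luminescence read after one hour at 37 °C in darkness. Pin-transferred compounds met GST-Six1 and His-Eya2 protein (5X stock 250 nM/500 nM) plus glutathione donor and Ni-chelate acceptor beads (5X, 50 ug/mL).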
JMJD2A Tudor inh = qHTS Assay for Inhibitors of JMJD2A-Tudor Domain; Lysine-specific demethylase 4A (Homo sapiens), O75164; AlphaScreen JMJD2A-Tudor / H3K4me3 peptide binding; Potency, µM (highest dose often 114 µM), actives largely listed as inhibitors; actives 4.4% (n = 390,000); AID 504339, 2011; further: nearly all actives have a fitted effect of over 50% in size
CtBP-E1A inh = qHTS Assay for Inhibitors of the CtBP/E1A Interaction; CtBP / adenovirus E1A interaction (AlphaScreen); AlphaScreen GST-E1A/His-CtBP binding, 1536-well; stronger effect = lower value; activity change, % (test concentration not listed); actives 0.49% (n = 340,000); in the data active means activity change below about -65%; inconclusive means mostly about -30% to -63%
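GST-E1A and His-tagged CtBP (125 nM each as 5X stock) were preincubated with pin-transferred compound for 2 h at 37 °C in the dark, then glutathione donor and nickel acceptor beads were added for 1 h before AlphaScreen reading.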
BAZ2B block = qHTS Assay for Inhibitors of BAZ2B. actives 4.4% (n = 360,000). AlphaScreen BAZ2B-H3K14Ac peptide displacement. AID 504333, 2011. Potency, µM (highest dose often 114 µM), actives largely listed as inhibitors; further: nearly all actives have a fitted effect of over 60% in size
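AlphaScreen displacement: compounds (up to 110uM) incubated 30 min at room temperature with a preformed 50 nM BAZ2B/50 nM biotinylated H3K14Ac peptide complex in PBS pH 7.4 with Tween-20. Donor and acceptor beads at 10 ug/mL final added, 20 min light-protected before reading.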
G9a block = qHTS Assay for Inhibitors of Histone Lysine Methyltransferase G9a; actives 8.8% (n = 350,000); Potency, µM (highest dose often 102 µM), usual class: inhibitors; Histone-lysine N-methyltransferase EHMT2 (Homo sapiens), Q96KQ7; AID 504332, 2011; G9a H3K9 monomethylation, AlphaScreen, 2 h; further: nearly all actives have a fitted effect of over 75% in size
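AlphaScreen read-out: biotin-H3K9 peptide (500 nM) methylation by 20 nM enzyme with 20 uM SAM, 2 h at room temperature after 15 min compound preincubation; anti-monomethyl H3K9 antibody plus donor/acceptor beads, 10 min dark.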
HP1b binding inh = HTS for Inhibitors of HP1-beta Chromodomain Interactions with Methylated Histone Tails; Potency, µM (titrated, usually from 114 µM), most hits filed as inhibitors; actives 0.56% (n = 390,000); Chromobox protein homolog 1 (Homo sapiens), P83916; AlphaScreen HP1-beta / biotin-H3K9me3 peptide binding; further: nearly all actives have a fitted effect of over 70% in size
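HP1-beta protein (50 nM final) preincubated 30 min at room temperature with biotinylated H3(1-18)K9me3 peptide (50 nM) in PBS pH 7.4, 0.01% Tween-20, then compound added for 30 min. AlphaScreen streptavidin donor/nickel chelate acceptor beads (10 ug/mL final), 30 min dark, luminescence read.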
ME-1 prolif = qHTS Assay for Compounds Blocking the Interaction Between CBF-beta and RUNX1 for the Treatment of Acute Myeloid Leukemia: ME-1 cellular proliferation. ME-1 cell proliferation, ATP luminescence, 48 h. actives 20% (n = 140). shares compounds with BAZ2B block. Potency, µM (doses to about 56.1 µM), hits mostly inhibitors
Hits are given with their value; – = inactive; ? = inconclusive; · = not tested or not shown; [ ] = another dose, or the depositor's remark. Only some compounds are listed: those with a hit (about 10% of all), similar ones and a draw of the others. Unless noted, the call rests on the fitted dose curve; in most records, active means well fitted curve in the direction sought with a large enough effect; inconclusive means small, poorly fitted or top-dose-only effect, or another doubt; inactive means no such curve, though single readings can be large; an effect the other way counts as inactive or inconclusive.

SMILES	Six1-Eya2 blk	JMJD2A Tudor inh	CtBP-E1A inh	BAZ2B block	G9a block	HP1b binding inh	others
COCCCNC(=S)NNC(=O)c1ccc(C(C)(C)C)cc1	–	–	·	–	·	–
CC[C@@]1(O)C(=O)OCc2c1cc1n(c2=O)Cc2cc3c(NC(=O)CN)cccc3nc2-1	–	–	–	?	?	–
C[C@@H]1O[C@@H](O[C@H]2C[C@@H](O)[C@]3(CO)[C@@H]4C(CC[C@]3(O)C2)[C@@]2(O)CC[C@H]([C@@H]3COC(=O)C3)[C@@]2(C)C[C@H]4O)[C@H](O)[C@H](O)[C@H]1O (some centres not stated)	·	·	·	·	–	·
O=C(NC(Cc1cnc[nH]1)C(=O)O)c1ccccc1 (configuration not stated)	–	–	–	–	?	–
Cc1ccc2c(c1)=NC(=O)/C(=C/c1c(O)[nH]c(=O)[nH]c1=O)C=2	–	–	–	–	?	–
CC(=O)N1C[C@H](O)C[C@H]1C(=O)O	–	?	–	–	–	–
CC1CCN(CC#CCOc2ccc(Cl)cc2)CC1	–	35µM	–	50µM	–[0.501 µM]	?
CCCC(C)c1nnc(NC(=O)CCS(=O)(=O)c2ccccc2)s1 (configuration not stated)	–	50µM	–	?	4µM	?
CCN1C[C@@]2(COC)[C@H]3[C@@H](OC)[C@H]4C1[C@@]3([C@H](OC)C[C@@H]2O)[C@H]1C[C@@]2(O)[C@@H](OC(=O)c3ccccc3)[C@@H]1[C@@]4(OC(C)=O)[C@H](O)[C@@H]2OC	·	·	·	·	–[21.5 µM]	·
O=C(c1ccc(CNS(=O)(=O)c2ccccc2)cc1)N1CCC2(CC1)OCCO2	–	?	–	?	35.5µM	–
NC(Cc1cc(O)c(O)cc1O)C(=O)O (configuration not stated)	·	·	·	0.89µM	0.45µM	·	ME-1 prolif=–
Cc1ccc(/C=C2\C(=O)NC(=O)N(Cc3ccccc3Cl)C2=O)o1	–	–	–	32µM	13µM	–
CCCCC1(CCO)C(=O)NC(=S)NC1=O	–	–	–	·	·	–
NCCc1cc(O)c(O)cc1O	?	10µM	–	·	–[2.33 µM]	28µM	ME-1 prolif=?
CC(=O)[C@@H]1CC[C@H]2[C@H]3CC[C@H]4C[C@@H](O)CC[C@]4(C)[C@@H]3C(=O)C[C@@]12C	·	·	·	·	–[21.5 µM]	·
CCCCc1nc2ccccc2c(=O)n1-c1cccc(OC)c1	·	–	·	–	–	–
Cc1cccc(-n2c(O)c(/C=N/Nc3nc4c(c(=O)n(C)c(=O)n4C)n3C)c(=O)[nH]c2=S)c1	-90	?	-73	?	?	–	ME-1 prolif=–
NCCCP(=O)(O)O	·	·	·	·	–	·
COC(=O)CSc1nc2sc3c(c2c(=O)n1C1CCCCC1)CCN(C)C3	·	·	·	–	44.7µM	·
c1ccc(C2CNCc3ccccc32)cc1 (configuration not stated)	·	·	·	·	–	·
Cc1ccc(N2C(=O)NC(=O)/C(=C\c3cc(C)n(-c4ccc(C(=O)O)cc4)c3C)C2=O)cc1	–	–	–	–	?	–
CCn1nc(-c2ccccc2)nc2c(=O)n(C)c(=O)nc1-2	–	–	–	–	?	–	ME-1 prolif=11µM
